The results in this text go back to PubChem BioAssay (EPA / NIEHS).

In test [1] the target is Nuclear respiratory factor 1 (Homo sapiens) (UniProt Q16656). Kind of test: ATG_NRF1_CIS: Attagene CIS-FACTORIAL HepG2 Assay for human Nuclear Respiratory Factor 1 (NRF1) Orphan Gene (AID 2282987). The note with it: HepG2 NRF1 cis-element reporter, Attagene multiplex; actives raise or lower the signal. The essentials: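 Reporter mRNA induction or loss in HepG2 cells after 24 h dosing; cis-regulated reporter constructs report endogenous transcription-factor activity. Quantified by RT-PCR/capillary electrophoresis fluorescence, DMSO-referenced.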

Test [2] can be described thus: ATG_NFI_CIS: Attagene CIS-FACTORIAL HepG2 Assay for human Nuclear Factor I (NFI) (AID 2282989). To be noted: HepG2 cis-regulatory reporter, NFI response element transcription; actives raise or lower the signal. The procedure, abridged: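 Transfected HepG2 liver cells, exposed 24 h, supplied total RNA for oligo(dT) reverse transcription and reporter-specific PCR. Labelled, HpaI-cut fragments were sized by capillary electrophoresis; DMSO set the baseline for bidirectional fitting.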

For test [3], the target named is Myc proto-oncogene protein (Homo sapiens) (UniProt P01106). As to the kind of experiment: ATG_Myc_CIS: Attagene CIS-FACTORIAL HepG2 Assay for human Myelocytomatosis (Myc) Proto-Oncogene Transcription Factor (AID 2282990). The note with it: HepG2, Attagene cis-reporter transcription factor activity; actives raise or lower the signal. The procedure, abridged:
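Transiently transfected HepG2 cells bearing cis-promoter reporter units for endogenous transcription factors; 24 h exposure. Reporter mRNA measured by RT-PCR, 6-FAM primer extension, HpaI cut and capillary electrophoresis; bidirectional fit relative to DMSO.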

Test [4] can be described thus: ATG_NF_kB_CIS: Attagene CIS-FACTORIAL HepG2 Assay for human Nuclear Factor Kappa B (NF-kB) (AID 2282991). To be noted: HepG2 Attagene cis-factorial NF-kB reporter mRNA; actives raise or lower the signal. The essentials: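 DMSO served as negative control and baseline for bidirectional curve fitting. Transiently transfected HepG2 cells were dosed for 24 h, then reporter transcripts were measured by RT-PCR with capillary electrophoresis detection.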

A short description of test [5]: ATG_NRF2_ARE_CIS: Attagene CIS-FACTORIAL HepG2 Assay for human Nuclear Factor Erythroid 2 Related Factor 2 (NFR2) response to Antioxidant Response Elements (ARE) (AID 2282992).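 As to AC50: reporter mRNA level measured by RT-PCR and capillary electrophoresis fluorescence.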 To be noted: HepG2 Attagene ARE/NRF2 reporter, transcription factor activity; actives raise or lower the signal. The procedure, abridged: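 Endogenous transcription factor activity in human liver HepG2 cells is tracked via a cis-element-driven reporter within a multiplexed set. mRNA induction is read by RT-PCR and capillary electrophoresis after 24 h, with DMSO as baseline.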

A short description of test [6]: ATG_Oct_MLP_CIS: Attagene CIS-FACTORIAL HepG2 Assay for human Octamer-Binding Transcription Factor (Oct) (AID 2282993). To be noted: HepG2 Attagene cis-factorial Oct reporter, mRNA; actives raise or lower the signal. The essentials:
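Using HepG2 cells bearing transfected cis-reporter constructs, mRNA induction was read after 24 h by fluorescent RT-PCR and capillary electrophoresis, with DMSO defining baseline for gain- or loss-of-signal fits.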

Test [7] concerns the target Cellular tumor antigen p53 (Homo sapiens) (UniProt P04637). As to the kind of experiment: ATG_p53_CIS: Attagene CIS-FACTORIAL HepG2 Assay for human p53 Transcription Factor (AID 2282994). The note with it: HepG2 p53 cis-element reporter, Attagene mRNA; actives raise or lower the signal. The procedure, abridged:
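Steps: transfect HepG2 with multiplexed cis reporter constructs; dose chemicals 24 h; extract RNA, reverse-transcribe, PCR-amplify reporter sequences; FAM-label, HpaI-digest, resolve fragments by CE. Activity fitted both directions relative to DMSO.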

A short description of test [8]: BSK_3C_TissueFactor: BioMAP Diversity Plus: 3C Assay for Tissue Factor Biomarker Activity (AID 2282997). The note with it: BioMAP 3C HUVEC, tissue factor biomarker readout; actives raise or lower the signal. The essentials: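 Tissue factor on primary human umbilical vein endothelium was read by ELISA 24 h after dosing, gain or loss relative to DMSO. Cytotoxicity ran alongside via SRB (0.1%, TCA-fixed, 560 nm).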

A short description of test [9]: BSK_3C_uPAR: BioMAP Diversity Plus: 3C Assay for Urokinase-type plasminogen activator receptor (uPAR) Biomarker Activity (AID 2282998). The note with it: BioMAP 3C HUVEC, uPAR biomarker ELISA; actives raise or lower the signal. The essentials:
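In this endothelial cell-based assay, human umbilical vein primary cells were treated with chemicals and harvested at 24 h. uPAR was quantified using ELISA, with gains or losses fitted relative to DMSO controls.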
(An ELISA detects its analyte on a solid surface through an enzyme-linked reagent.)

The nature of test [10]: BSK_3C_VCAM1: BioMAP Diversity Plus: 3C Assay for Vascular cell adhesion molecule 1 (VCAM1) Biomarker Activity (AID 2282999). To be noted: BioMAP 3C HUVEC, VCAM1 ELISA, cytokine-stimulated; actives raise or lower the signal. The essentials:
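HUVEC primary cells, 24 h compound exposure; VCAM-1 by ELISA; gain/loss of signal fitted bidirectionally vs DMSO baseline.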

A short description of test [11]: BSK_4H_Eotaxin3: BioMAP Diversity Plus: 4H Assay for Eotaxin 3 Biomarker Activity (AID 2283000).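 As to outcome: CCL26 protein level quantified by ELISA in parallel with SRB cytotoxicity check.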 To be noted: primary human endothelial cells (HUVEC); actives raise or lower the signal. The procedure, abridged: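 Human umbilical vein endothelial cells (BSK_4H system) dosed with test chemical; Eotaxin-3 (CCL26) measured by ELISA 24 h after dosing. Bidirectional curve fitting relative to DMSO negative control as baseline.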

The target of test [12] is human Peroxisome Proliferator-activated Receptor alpha (PPARa), PPARA (gene 5465) (UniProt Q07869). Kind of test: ATG_PPARa_TRANS: Attagene TRANS-FACTORIAL HepG2 Assay for human Peroxisome Proliferator-activated Receptor alpha (PPARa) (AID 2283001; active = hit-call score of the fitted dose curve at least 0.9, where 1 is the maximum). The essentials: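 Transient HepG2 transfection, GAL4-UAS reporters, NR-Gal4 chimeras; 24 h compound exposure. Readout: reporter transcripts by RT-PCR, 6-FAM primer extension, HpaI digest, capillary electrophoresis. Positive direction vs DMSO baseline.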

Read-out in test [13]: Intercellular Adhesion Molecule 1 (ICAM1), ICAM1 (gene 3383)
Kind of test: BSK_3C_ICAM1: BioMAP Diversity Plus: 3C Assay for Intercellular Adhesion Molecule 1 (ICAM1) Biomarker Activity (AID 2283003). To be noted: primary human endothelial cells (HUVEC); actives raise or lower the signal. The essentials: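 ELISA read-out of ICAM-1; HUVEC (primary human), 3C system, 24 h post-dosing; bidirectional fit vs DMSO baseline.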

Test [14] can be described thus: BSK_3C_Proliferation: Cell Proliferation Assessment in the BioMAP Diversity Plus: 3C Assay (AID 2283006).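 As to AC50: potency may reflect either rise or fall in cell number versus DMSO.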 The note with it: primary human endothelial cells (HUVEC). The essentials: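 HUVEC, sub-confluent; 48 h chemical exposure; 10% TCA fix, 0.1% SRB stain, A560 total protein. Gain or loss of signal fitted both directions vs DMSO control.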
The target of test [15] is Peroxisome proliferator-activated receptor gamma (Homo sapiens) (UniProt P37231). Kind of test: ATG_PPARg_TRANS: Attagene TRANS-FACTORIAL HepG2 Assay for human Peroxisome Proliferator-activated Receptor-gamma (PPARg) (AID 2283007; active = hit-call score of the fitted dose curve at least 0.9, where 1 is the maximum). The procedure, abridged:
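Chimeric NR-Gal4 transactivation is measured in transiently transfected HepG2 cells by reporter mRNA induction at 24 h. Detection uses RT-PCR with fluorescent labelling and capillary electrophoresis; DMSO defines baseline.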

For test [16], the target named is Nuclear receptor subfamily 1 group I member 2 (Homo sapiens) (UniProt O75469). Kind of test: ATG_PXR_TRANS: Attagene TRANS-FACTORIAL HepG2 Assay for human Pregnane X Receptor (PXR) (AID 2283008; active = hit-call score of the fitted dose curve at least 0.9, where 1 is the maximum). The essentials:
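HepG2 transfected (FuGene 6) with GAL4-UAS reporter units + PXR-Gal4 chimera; dosed 24 h. Total RNA → oligo(dT) RT → PCR → 6-FAM primer extension → HpaI cut → CE. Gain-of-signal vs DMSO.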

The target in test [17] is human Peroxisome Proliferator-activated Receptor delta (PPARd), PPARD (gene 5467) (UniProt Q03181). Kind of test: ATG_PPARd_TRANS: Attagene TRANS-FACTORIAL HepG2 Assay for human Peroxisome Proliferator-activated Receptor delta (PPARd) (AID 2283002; active = hit-call score of the fitted dose curve at least 0.9, where 1 is the maximum). The procedure, abridged: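 HepG2 cells transiently transfected with GAL4-UAS multiplexed reporter units driven by exogenous chimeric NR-GAL4 proteins; 24 h compound exposure. Reporter mRNA measured by RT-PCR, 6-FAM primer extension, HpaI digestion and capillary electrophoresis; gain of signal fitted relative to DMSO.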

In test [18] the target is Retinoic acid receptor alpha (Homo sapiens) (UniProt P10276). As to the kind of experiment: ATG_RARa_TRANS: Attagene TRANS-FACTORIAL HepG2 Assay for human Retinoic Acid Receptor alpha (RARa) (AID 2283005; active = hit-call score of the fitted dose curve at least 0.9, where 1 is the maximum). The essentials: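 HepG2 transiently transfected with multiplex GAL4-UAS reporter units including a human RARa–GAL4 chimera; 24 h compound exposure. Reporter mRNA quantified by RT-PCR, 6-FAM labeling and capillary electrophoresis; gain of signal versus DMSO.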

Test [19] deals with human Retinoic Acid Receptor beta (RARb), RARB (gene 5915) (UniProt P10826). Kind of test: ATG_RARb_TRANS: Attagene TRANS-FACTORIAL HepG2 Assay for human Retinoic Acid Receptor beta (AID 2283004; active = hit-call score of the fitted dose curve at least 0.9, where 1 is the maximum). The procedure, abridged: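 Induction of reporter mRNA from a chimeric RARb-Gal4 construct was measured by RT-PCR, FAM labelling, HpaI digestion and capillary electrophoresis. Measurements followed 24 h compound treatment of transiently transfected human HepG2 liver cells, with DMSO as baseline.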

The target in test [20] is human Retinoic Acid Receptor gamma (RARg), RARG (gene 5916) (UniProt P13631). Kind of test: ATG_RARg_TRANS: Attagene TRANS-FACTORIAL HepG2 Assay for human Retinoic Acid Receptor gamma (RARg) (AID 2283009; active = hit-call score of the fitted dose curve at least 0.9, where 1 is the maximum). The essentials:
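Readout: reporter transcript levels via RT-PCR, 6-FAM primer-extension labelling, HpaI digestion and capillary electrophoresis. Cells: HepG2 carrying transfected RARg-GAL4 chimera plus UAS reporter set. Dosing 24 h; DMSO negative control.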

“And” between values parts separate entries of the source, which are not always exact repeats. Identical values can stand only once. Inconclusive results are not listed. The source holds several records for some structures; these can differ, active in one and inactive in another. The source made the active and inactive calls. The calls were made as follows, unless noted: active = hit-call score of the fitted dose curve at least 0.9, where 1 is the maximum; inactive = score below 0.9.

Chain of Retinoic acid receptor alpha (Homo sapiens) (P10276 whole entry, looked up, the tested form may be a part): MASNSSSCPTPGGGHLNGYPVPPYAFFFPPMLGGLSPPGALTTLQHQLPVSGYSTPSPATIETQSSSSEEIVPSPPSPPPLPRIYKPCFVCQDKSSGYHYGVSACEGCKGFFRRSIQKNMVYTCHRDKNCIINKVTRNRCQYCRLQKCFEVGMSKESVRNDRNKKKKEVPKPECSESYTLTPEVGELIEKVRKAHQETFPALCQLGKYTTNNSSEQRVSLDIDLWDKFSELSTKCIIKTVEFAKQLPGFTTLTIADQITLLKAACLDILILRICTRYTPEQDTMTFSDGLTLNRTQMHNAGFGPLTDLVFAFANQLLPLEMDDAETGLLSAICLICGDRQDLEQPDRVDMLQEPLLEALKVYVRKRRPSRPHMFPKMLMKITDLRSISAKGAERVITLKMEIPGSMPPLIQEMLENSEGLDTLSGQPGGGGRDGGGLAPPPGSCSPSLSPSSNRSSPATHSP
Chain of Myc proto-oncogene protein (Homo sapiens) (P01106 whole entry, looked up): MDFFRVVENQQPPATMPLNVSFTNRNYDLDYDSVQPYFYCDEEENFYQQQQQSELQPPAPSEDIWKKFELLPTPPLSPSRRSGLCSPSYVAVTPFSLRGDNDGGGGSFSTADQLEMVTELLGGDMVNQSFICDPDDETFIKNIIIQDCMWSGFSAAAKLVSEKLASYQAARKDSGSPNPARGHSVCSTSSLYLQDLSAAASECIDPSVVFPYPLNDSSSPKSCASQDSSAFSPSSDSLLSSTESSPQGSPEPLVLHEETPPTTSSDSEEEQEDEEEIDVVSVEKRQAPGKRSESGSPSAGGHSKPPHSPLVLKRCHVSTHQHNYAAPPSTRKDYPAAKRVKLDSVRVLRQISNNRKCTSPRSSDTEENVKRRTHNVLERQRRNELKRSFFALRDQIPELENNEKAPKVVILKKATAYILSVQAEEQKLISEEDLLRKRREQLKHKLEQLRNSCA
Chain of Peroxisome proliferator-activated receptor gamma (Homo sapiens) (P37231 whole entry, looked up, the tested form may be a part): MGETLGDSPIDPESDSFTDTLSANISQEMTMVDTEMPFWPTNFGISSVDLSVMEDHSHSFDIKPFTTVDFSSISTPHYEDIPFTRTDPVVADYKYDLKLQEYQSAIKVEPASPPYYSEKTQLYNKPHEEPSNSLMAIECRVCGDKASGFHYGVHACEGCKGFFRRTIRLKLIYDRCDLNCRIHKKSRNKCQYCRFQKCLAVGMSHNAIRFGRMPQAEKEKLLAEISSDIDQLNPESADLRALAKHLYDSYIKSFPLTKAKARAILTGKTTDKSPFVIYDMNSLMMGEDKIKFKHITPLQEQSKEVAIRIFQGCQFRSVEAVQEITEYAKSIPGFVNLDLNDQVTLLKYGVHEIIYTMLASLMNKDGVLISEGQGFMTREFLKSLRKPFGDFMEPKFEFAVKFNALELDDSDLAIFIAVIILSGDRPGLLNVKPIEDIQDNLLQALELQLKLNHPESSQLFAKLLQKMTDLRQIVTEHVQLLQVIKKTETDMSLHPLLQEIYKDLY
Chain of Cellular tumor antigen p53 (Homo sapiens) (P04637 whole entry, looked up, the tested form may be a part): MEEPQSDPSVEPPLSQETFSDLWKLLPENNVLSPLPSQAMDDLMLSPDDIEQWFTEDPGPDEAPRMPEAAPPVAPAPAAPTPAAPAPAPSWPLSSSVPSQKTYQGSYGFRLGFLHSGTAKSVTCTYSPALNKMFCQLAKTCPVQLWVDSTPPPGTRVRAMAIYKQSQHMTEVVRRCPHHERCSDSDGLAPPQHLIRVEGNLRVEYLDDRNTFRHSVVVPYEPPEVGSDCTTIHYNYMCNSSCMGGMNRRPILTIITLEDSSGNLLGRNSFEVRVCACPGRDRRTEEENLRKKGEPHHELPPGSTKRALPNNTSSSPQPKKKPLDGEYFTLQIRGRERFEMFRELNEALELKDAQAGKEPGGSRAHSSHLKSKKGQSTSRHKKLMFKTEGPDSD
Chain of Nuclear receptor subfamily 1 group I member 2 (Homo sapiens) (O75469 whole entry, looked up, the tested form may be a part): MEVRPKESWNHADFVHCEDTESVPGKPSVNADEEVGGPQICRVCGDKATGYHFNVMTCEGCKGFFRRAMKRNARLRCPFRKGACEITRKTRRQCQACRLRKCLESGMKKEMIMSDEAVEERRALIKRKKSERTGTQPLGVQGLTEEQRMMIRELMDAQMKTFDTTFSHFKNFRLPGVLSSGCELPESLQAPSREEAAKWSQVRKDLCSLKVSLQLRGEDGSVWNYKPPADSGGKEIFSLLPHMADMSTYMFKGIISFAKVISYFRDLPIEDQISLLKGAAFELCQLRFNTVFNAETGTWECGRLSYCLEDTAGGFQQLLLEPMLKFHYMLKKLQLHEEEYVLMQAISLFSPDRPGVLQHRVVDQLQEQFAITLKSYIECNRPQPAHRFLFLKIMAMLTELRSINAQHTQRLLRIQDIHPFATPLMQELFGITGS
Chain of human Peroxisome Proliferator-activated Receptor alpha (PPARa), PPARA (gene 5465) (Q07869 whole entry, looked up, the tested form may be a part): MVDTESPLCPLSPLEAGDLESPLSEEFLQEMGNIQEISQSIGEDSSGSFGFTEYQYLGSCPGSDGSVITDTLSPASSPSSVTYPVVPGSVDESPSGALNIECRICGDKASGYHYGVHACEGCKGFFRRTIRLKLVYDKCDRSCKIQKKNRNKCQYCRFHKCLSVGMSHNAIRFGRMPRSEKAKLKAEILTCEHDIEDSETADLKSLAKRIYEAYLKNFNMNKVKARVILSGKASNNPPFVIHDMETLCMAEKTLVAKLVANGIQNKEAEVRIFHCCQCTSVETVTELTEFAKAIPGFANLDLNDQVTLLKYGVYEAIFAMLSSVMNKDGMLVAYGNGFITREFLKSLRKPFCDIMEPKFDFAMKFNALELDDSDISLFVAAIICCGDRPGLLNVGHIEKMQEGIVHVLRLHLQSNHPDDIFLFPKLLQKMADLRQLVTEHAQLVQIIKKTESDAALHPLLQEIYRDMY
Chain of Nuclear respiratory factor 1 (Homo sapiens) (Q16656 whole entry, looked up): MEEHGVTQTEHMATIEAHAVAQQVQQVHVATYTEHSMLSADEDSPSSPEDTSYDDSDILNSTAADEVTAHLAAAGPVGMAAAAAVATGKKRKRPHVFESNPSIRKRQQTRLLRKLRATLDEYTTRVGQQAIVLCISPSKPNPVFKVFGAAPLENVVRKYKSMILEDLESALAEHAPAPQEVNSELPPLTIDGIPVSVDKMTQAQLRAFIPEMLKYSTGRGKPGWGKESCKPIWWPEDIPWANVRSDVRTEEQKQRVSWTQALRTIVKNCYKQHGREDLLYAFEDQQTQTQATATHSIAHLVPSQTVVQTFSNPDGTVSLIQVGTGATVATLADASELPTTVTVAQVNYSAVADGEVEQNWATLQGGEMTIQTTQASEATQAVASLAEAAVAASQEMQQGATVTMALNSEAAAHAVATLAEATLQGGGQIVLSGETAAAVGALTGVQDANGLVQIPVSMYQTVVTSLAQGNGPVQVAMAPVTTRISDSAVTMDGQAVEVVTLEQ
Chain of human Peroxisome Proliferator-activated Receptor delta (PPARd), PPARD (gene 5467) (Q03181 whole entry, looked up, the tested form may be a part): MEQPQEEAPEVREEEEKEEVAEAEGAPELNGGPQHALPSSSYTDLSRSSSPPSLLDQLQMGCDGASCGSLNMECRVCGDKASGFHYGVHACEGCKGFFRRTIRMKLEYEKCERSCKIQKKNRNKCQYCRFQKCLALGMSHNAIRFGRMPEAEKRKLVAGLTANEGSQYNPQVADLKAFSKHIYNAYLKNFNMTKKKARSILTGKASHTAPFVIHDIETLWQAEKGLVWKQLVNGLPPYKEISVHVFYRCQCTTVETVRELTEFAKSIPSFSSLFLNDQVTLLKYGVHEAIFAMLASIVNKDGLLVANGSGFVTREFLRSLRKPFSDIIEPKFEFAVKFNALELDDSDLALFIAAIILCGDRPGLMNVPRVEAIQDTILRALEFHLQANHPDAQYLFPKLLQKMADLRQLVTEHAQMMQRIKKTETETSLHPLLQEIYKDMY
Chain of human Retinoic Acid Receptor beta (RARb), RARB (gene 5915) (P10826 whole entry, looked up, the tested form may be a part): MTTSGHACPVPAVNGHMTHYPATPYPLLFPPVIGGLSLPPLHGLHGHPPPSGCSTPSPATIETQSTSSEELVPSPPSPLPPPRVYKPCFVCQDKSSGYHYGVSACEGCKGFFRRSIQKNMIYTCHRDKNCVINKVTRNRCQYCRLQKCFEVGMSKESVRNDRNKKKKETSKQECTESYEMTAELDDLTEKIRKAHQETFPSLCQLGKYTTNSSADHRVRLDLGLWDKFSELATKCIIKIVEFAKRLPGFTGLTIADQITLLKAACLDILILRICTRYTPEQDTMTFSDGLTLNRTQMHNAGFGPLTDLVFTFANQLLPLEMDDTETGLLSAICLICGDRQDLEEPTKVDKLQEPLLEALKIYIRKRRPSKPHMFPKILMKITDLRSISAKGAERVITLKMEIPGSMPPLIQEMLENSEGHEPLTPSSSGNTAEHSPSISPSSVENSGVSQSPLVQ
Chain of human Retinoic Acid Receptor gamma (RARg), RARG (gene 5916) (P13631 whole entry, looked up, the tested form may be a part): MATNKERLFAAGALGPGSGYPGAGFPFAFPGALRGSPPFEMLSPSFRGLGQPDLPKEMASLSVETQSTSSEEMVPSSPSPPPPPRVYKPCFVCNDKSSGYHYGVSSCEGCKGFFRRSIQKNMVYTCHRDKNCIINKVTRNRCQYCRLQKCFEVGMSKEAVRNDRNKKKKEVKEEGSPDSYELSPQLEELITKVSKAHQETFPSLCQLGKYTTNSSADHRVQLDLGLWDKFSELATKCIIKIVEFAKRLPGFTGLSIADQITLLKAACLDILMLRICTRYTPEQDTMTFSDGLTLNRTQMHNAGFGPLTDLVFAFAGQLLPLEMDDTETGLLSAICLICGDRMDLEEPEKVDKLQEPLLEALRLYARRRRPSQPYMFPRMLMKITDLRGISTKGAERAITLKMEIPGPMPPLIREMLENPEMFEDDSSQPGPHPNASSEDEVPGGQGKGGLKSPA

Turning to `FC(F)(F)C(F)(F)C(F)(F)CC1CO1` (centres undefined), the compound was called inactive in test [1], in [2], in [3], in [4], in [5] and in test [6]. For the same compound, the result in test [7], in test [8], in test [9], in test [10], in test [11] and in test [12] was inactive. Moreover, the result in [13], in [14], in test [15] and in test [16] was inactive.
For the compound `C=C(C)C(=O)OCC(F)(F)C(F)(F)C(F)(F)C(F)F`, the result in test [1], in test [2], in [3], in test [4], in test [5] and in [6] was inactive. Besides, the compound was classed as inactive in [7], in test [8], in test [9], in [10], in test [11] and in test [12]. For the same compound, the result in test [17], in test [13], in test [18], in test [14], in [15] and in test [16] was inactive.
Regarding `C=CCOC(=O)CC(C)C`, the compound was classed as inactive in test [1], in test [2], in [3], in test [4], in test [5] and in test [6]. Besides, the result in test [7] was inactive.
Regarding `NCC(F)(F)C(F)(F)C(F)(F)C(F)(F)C(F)(F)C(F)(F)F`, the call in test [1], in [2], in test [3], in test [4], in [5] and in test [6] was inactive. Also, the compound was called inactive in test [7], in [8], in test [9], in test [10], in [11] and in [12]. In addition, the compound was classed as inactive in test [17], in [13], in [19], in test [18], in test [14] and in test [15]. Further, the compound was classed as inactive in test [16].
A word on the AC50: it is the midpoint of the concentration-response curve, whichever way the signal moves. Consider `OCC(F)(F)C(F)(F)C(F)(F)C(F)(F)C(F)(F)C(F)(F)C(F)(F)C(F)(F)CO`, for which the compound was called inactive in test [1], in test [2], in [3], in test [4], in [5] and in test [6]. In addition, the call in [7], in test [8], in [9], in [10], in test [11] and in test [17] was inactive. For the same compound, the result in test [13] and in test [15] was inactive. Also, the AC50 in test [9] is 7.66 µM (active); in [11] it was 38 µM (active); in [14], 30 µM (active) and 44.6 µM (active); in test [16], 14.4 µM (active).
For the compound `CC1=CCC(=O)O1`, the compound was classed as inactive in [1], in [2], in test [3], in test [4], in test [5] and in test [6]. In addition, the result in [7], in [12], in test [17], in [19], in test [18] and in test [15] was inactive.
Turning to `CCN(CCO)S(=O)(=O)C(F)(F)C(F)(F)C(F)(F)C(F)(F)C(F)(F)C(F)(F)C(F)(F)C(F)(F)F`, the outcome in [1], in test [2], in [3], in test [4], in test [7] and in test [9] was inactive. For the same compound, the outcome in test [10], in test [12], in [17], in test [15], in test [16] and in [20] was inactive. Also, the half-maximal activity concentration (AC50) in test [5] is 110 µM (active); in test [6] it was 15.4 µM (active); in test [8], 55.1 µM (active) and 9.9 µM (active); in test [9], 8.1 µM (active); in [11], 20.9 µM (active) and 43.5 µM (active); in [13] it was 50.8 µM (active) and 9.21 µM (active). Moreover, the concentration at half-maximal activity (AC50) in test [14] is 8.37 µM (active) and 10.7 µM (active).
